This note sets out measurements from PubChem BioAssay AID2283172 (EPA ToxCast).

SMILES strings stand for the structures. Active and inactive are the calls of the source. Rule for the calls: active = hit-call score of the fitted dose curve at least 0.9, where 1 is the maximum; inactive = score below 0.9.

Chain of human LYN Proto-Oncogene, Src family Tyrosine Kinase (LynB), LYN (gene 4067) (P07948 whole entry, looked up): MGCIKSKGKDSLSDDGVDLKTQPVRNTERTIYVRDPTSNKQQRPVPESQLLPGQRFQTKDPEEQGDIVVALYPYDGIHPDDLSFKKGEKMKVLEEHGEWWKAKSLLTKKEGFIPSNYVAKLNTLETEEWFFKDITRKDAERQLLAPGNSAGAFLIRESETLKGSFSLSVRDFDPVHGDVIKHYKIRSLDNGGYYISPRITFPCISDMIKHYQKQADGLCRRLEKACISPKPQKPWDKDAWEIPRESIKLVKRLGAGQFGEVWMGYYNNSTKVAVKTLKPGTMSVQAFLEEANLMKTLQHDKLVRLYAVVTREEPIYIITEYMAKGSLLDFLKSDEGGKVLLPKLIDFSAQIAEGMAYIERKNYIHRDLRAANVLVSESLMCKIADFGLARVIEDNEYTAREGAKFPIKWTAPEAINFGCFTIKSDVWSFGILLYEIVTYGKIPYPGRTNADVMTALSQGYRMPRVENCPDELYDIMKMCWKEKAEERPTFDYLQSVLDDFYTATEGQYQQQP

For this experiment, the target named is human LYN Proto-Oncogene, Src family Tyrosine Kinase (LynB), LYN (gene 4067) (UniProt P07948). Put plainly: NVS_ENZ_hLynB: NovaScreen (NVS) Enzymatic Assay for human LYN Proto-Oncogene, Src family Tyrosine Kinase (LynB). How it is done:
NVS_ENZ_hLynB is a biochemical, single-readout assay that uses extracted gene-proteins in a cell-free assay. Measurements were taken 1 hour after chemical dosing in a 384-well plate.NVS_ENZ_hLynB is one of one assay component(s) measured or calculated from the NVS_ENZ_hLynB assay. It is designed to make measurements of enzyme activity, a form of enzyme reporter, as detected with fluorescence intensity signals by Fluorescence and electrophoretic mobility shift technology.Data from the assay component NVS_ENZ_hLynB was analyzed into 1 assay endpoint. This assay endpoint, NVS_ENZ_hLynB, was analyzed in the positive analysis fitting direction relative to DMSO as the negative control and baseline of activity. Using a type of enzyme reporter, loss-of-signal activity can be used to understand changes in the enzymatic activity as they relate to the gene LYN. Furthermore, this assay endpoint can be referred to as a primary readout, because this assay has produced multiple assay endpoints where this one serves a enzymatic activity function. To generalize the intended target to other relatable targets, this assay endpoint is annotated to the kinase intended target family, where the subfamily is non-receptor tyrosine kinase. […]
On to `CCOCN(C(=O)CCl)c1c(C)cccc1CC`, for which the call was inactive.
